Data from PubChem BioAssay (NCATS).
Results filed as inconclusive are left out. Values without a mark were called inactive. Activity calls are given as the source filed them.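 Rule for the calls: active = dose-dependent loss of cell ATP signal giving a full or clear fitted curve, ranked by lower potency value; inconclusive = weak partial curve or response only at the top dose; inactive = no loss of viability signal.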

experiment: Cell Viability - Jurkat (AID 426); details: qHTS;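 note: cells exposed to compound for 40 hours at 37 °C before ATP read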
From the text: NIH Chemical Genomics Center [NCGC]
NIH Molecular Libraries Screening Centers Network [MLSCN]
National Institutes of Environmental Health Sciences [NIEHS]
National Toxicology Program [NTP]
We have developed a 1536-well cell-based assay for quantitative high throughput screening (qHTS) against a number of cell lines to determine in vitro cytotoxicity of small molecules. This particular assay uses the Jurkat cell line (Clone E6-1) which is derived from the human T cell leukemia.
NCGC Assay Protocol Summary:
The CellTiter-Glo luminescent cell viability assay (Promega) is a homogeneous method to measure the number of viable cells in culture. The end point readout of this assay is based on quantitation of intracellular ATP, an indicator of metabolic activity, using the luciferase reaction. Luciferase catalyzes the oxidation of beetle Luciferin to oxyluciferin and light in the presence of ATP. The luminescent signal is proportional to amount of ATP present.
Using the CellTiter-Glo luminescent cell viability assay, the amount of cellular ATP was measured in the Jurkat cell line with complete culture medium following compound treatment for 40 hours. The assay was performed in opaque white Kalypsys 1536-well plates. In the screen, tamoxifen and doxorubicin were used as positive controls. Library compounds were measured for their ability to cause acute toxicity in the cell line, as reflected by a decrease in intracellular ATP levels, in a concentration-dependent manner. […] AC50 values were determined from concentration-response data modeled with the standard Hill equation.
qHTS protocol for CellTiter Glo Jurkat cellular assay
[Step] [Parameter] [Value] [Description]
1. Reagent; 5 uL; 5000 Jurkat cells/well
3. Controls; 23 nL; Tamoxifen 0.34 uM to 100 uM & Doxorubicin 0.02 nM to 100 uM
4. Time; 40 hr; 37 °C incubation
5. Reagent; 5 uL; CellTiter Glo reagent
6. Time; 20 min; Room Temperature
7. Detection; Luminescence; Viewlux plate reader
Keywords: cell viability, cytotoxicity, Jurkat cell line, luminescence, NTPHTS, NTPHTS_NCGC, NIEHS, EPA, DSSTox, MLSMR, MLSCN, NIH Roadmap, qHTS, NCGC
Potency is the fitted concentration of half-maximal effect.

SMILES	Potency
CCCC(C)(COC(N)=O)COC(N)=O	> 92 µM
Oc1ccc(Cl)cc1	> 92 µM
O=P1(N(CCCl)CCCl)NCCCO1 (configuration not stated)	> 92 µM
C[C@]1(O)CC[C@H]2[C@@H]3CCC4=CC(=O)CC[C@]4(C)[C@@]3(F)[C@@H](O)C[C@@]21C	> 92 µM
COP(=S)(OC)Oc1ccc(SC)c(C)c1	> 92 µM
CN1C[C@H](C(=O)N[C@]2(C)O[C@@]3(O)[C@@H]4CCCN4C(=O)[C@H](Cc4ccccc4)N3C2=O)C=C2c3cccc4[nH]cc(c34)C[C@H]21	56.2 µM (active)
COC(=O)C(c1ccccc1)C1CCCCN1 (configuration not stated)	> 92 µM
COc1cc(OC)c(OC)cc1C=O	> 92 µM
CC(C)NC(C)C	> 92 µM
C[C@]12CCC(=O)C=C1CC[C@@H]1[C@@H]2CC[C@]2(C)C(=O)CC[C@@H]12	> 92 µM
NCCc1ccc(O)cc1	> 92 µM
CCC(C)(C)c1ccc(O)cc1	> 92 µM
CC(C)c1cccc(C(C)C)c1O	> 92 µM
Nc1ccccc1C(=O)O	> 92 µM
Nc1ccccc1	> 92 µM
O=C(O)CCCc1ccc(N(CCCl)CCCl)cc1	22.8 µM (active)
CCOC(=O)CC(SP(=S)(OC)OC)C(=O)OCC (configuration not stated)	> 92 µM
